Bioassay records: PubChem, National Center for Advancing Translational Sciences (NCATS)
Shown are actives, neighbours in structure and some others; about 2.4% of the full set was active somewhere.
FEN1 inh: inhibitors of human flap endonuclease 1 | 390,000 compounds, 0.35% hits | Potency, µM (top dose mostly 114 µM), for the others: at the top dose activity change, negative = inhibition, actives largely listed as inhibitors | P39748 | Recombinant FEN1 flap cleavage, fluorescence, 15 min; also: % is scaled to controls: 0 for no effect and ±100 for the full control effect; nearly all actives have a fitted effect of over 65% in size
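Reaction started by adding substrate (50 nM final) to 10 nM enzyme after 15 min room-temperature compound preincubation. Reads at 0 and 15 min, with data normalized and fitted to a four-parameter Hill equation.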
POLI inh: blocks human DNA polymerase iota activity | Potency, µM (titrated, usually from 115 µM), for the others: at the highest dose activity, negative = inhibition, actives largely listed as inhibitors | Pol iota fluorescent replication assay, 10 min | 390,000 compounds, 1% hits
Target sequence (Q9UNA4 whole entry, looked up): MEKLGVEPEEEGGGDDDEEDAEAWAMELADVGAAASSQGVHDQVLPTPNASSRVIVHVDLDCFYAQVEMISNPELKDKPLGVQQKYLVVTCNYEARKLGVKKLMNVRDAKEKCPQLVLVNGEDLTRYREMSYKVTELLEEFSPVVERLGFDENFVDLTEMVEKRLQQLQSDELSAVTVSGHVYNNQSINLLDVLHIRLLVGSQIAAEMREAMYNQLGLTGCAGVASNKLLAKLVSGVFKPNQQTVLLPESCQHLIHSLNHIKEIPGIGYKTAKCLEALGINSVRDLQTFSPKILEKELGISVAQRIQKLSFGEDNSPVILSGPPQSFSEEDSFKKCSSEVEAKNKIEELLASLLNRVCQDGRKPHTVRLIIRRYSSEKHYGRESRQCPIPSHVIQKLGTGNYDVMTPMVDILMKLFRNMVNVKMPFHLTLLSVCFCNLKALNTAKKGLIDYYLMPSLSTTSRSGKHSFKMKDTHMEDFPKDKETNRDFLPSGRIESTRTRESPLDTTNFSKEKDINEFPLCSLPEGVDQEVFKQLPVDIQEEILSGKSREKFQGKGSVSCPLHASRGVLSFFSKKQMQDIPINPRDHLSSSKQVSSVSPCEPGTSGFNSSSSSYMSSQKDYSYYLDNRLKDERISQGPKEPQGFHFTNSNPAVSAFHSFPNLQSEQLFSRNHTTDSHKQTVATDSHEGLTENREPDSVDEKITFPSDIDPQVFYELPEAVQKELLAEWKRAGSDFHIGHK
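Pol iota at 10 nM preincubated 15 min with compounds at room temperature; reaction started with fluorescent substrate, 50 nM final. Fluorescence read kinetically at 0 and 10 min; buffer-only wells as negative control.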
WRN helicase inh: blocks human WRN helicase | Potency, µM (top dose mostly 114 µM), without a hit: top-dose activity change, negative = inhibition, most hits filed as inhibitors | AID 651768 | 360,000 compounds, 0.46% hits | WRN helicase unwinding, fluorescent forked duplex, kinetic; also: % is scaled to controls: 0 for no effect and ±100 for the full control effect; nearly all actives have a fitted effect of over 55% in size
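Kinetic red-fluorescence monitoring (525/598 nm) tracks WRN helicase activity after 100 nM fluorophore-quencher forked duplex and 2 mM ATP are added to 20 nM enzyme pretreated 15 min at room temperature with compound.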
POLH inh: inhibitors of human DNA polymerase eta; Potency, µM (series often up to 114 µM), without a hit: at the top dose activity change, negative = inhibition, usual class: inhibitors; recombinant Pol eta, fluorescent DNA replication assay; Q9Y253; 390,000 compounds, 1.2% hits; also: % is scaled to controls: 0 for no effect and ±100 for the full control effect
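Pol eta at 10 nM preincubated with compounds 15 min at room temperature; reaction started with fluorescent substrate (50 nM final) and read kinetically at 0 and 10 min.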
Pol kappa inh: DNA polymerase kappa (human) inhibition | Potency, µM (series often up to 107 µM), without a hit: at the top dose activity, negative = inhibition, most hits filed as inhibitors | purified Pol kappa, fluorescent DNA synthesis assay, 10 min | AID 588579 | 400,000 compounds, 0.53% hits; also: % is scaled to controls: 0 for no effect and ±100 for the full control effect
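50 nM final substrate added after 15 min RT preincubation of 10 nM Pol kappa with compound; fluorescence read at 0 and 10 min.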
Pol beta inh: inhibitors of human DNA polymerase beta; Pol beta primer extension/strand displacement, fluorescence kinetic; P06746; 340,000 compounds, 1.3% hits; Potency, µM (titrated, usually from 114 µM), inactives show at the top dose activity change, negative = inhibition, usual class: inhibitors; also: % is scaled to controls: 0 for no effect and ±100 for the full control effect
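Pol beta (10 nM) was preincubated with compound for 15 min at room temperature. The reaction was then started with 50 nM substrate and read immediately and after a further 10 min at room temperature.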
Active calls of the source: *; [ ] = another dose, or the depositor's remark. Calls follow the shape of the dose curve; as a rule, active = well fitted curve in the direction sought with a large enough effect; inconclusive = small, poorly fitted or top-dose-only effect, or another doubt; inactive = no such curve, though single readings can be large; an effect the other way counts as inactive or inconclusive. Potency is read from the fitted curve at half-maximal effect.

`O=C(O)Cc1ccc(NC(=O)C2CC=CCC2C(=O)O)cc1` (centres undefined) gave Pol beta inh 22.4µM*.
O=C(O)c1ccccc1N=Nc1c(O)[nH]c2ccc([N+](=O)[O-])cc12 was read as FEN1 inh inconclusive, POLI inh inconclusive, WRN helicase inh inconclusive, POLH inh 22.4µM*, Pol kappa inh -42.5% and Pol beta inh 50.1µM*.
`COc1ccc(CCn2c(C)nc3c(c(=O)c4ccccc4n3C)c2=O)cc1` gave FEN1 inh 50.1µM*, POLI inh 14.2%, WRN helicase inh -7.5%, POLH inh -18.5%, Pol kappa inh -3.8% and Pol beta inh -2.1%.
Screening CCOc1ccc(S(=O)(=O)Nc2cc3c(C(=O)OC)c(COC)oc3c3ccccc23)cc1 returned FEN1 inh -0.3%, POLI inh 22.0%, POLH inh -17.0%, Pol kappa inh -16.9% and Pol beta inh inconclusive.
Screening CCCCCOC(=O)c1ccccc1C(=O)O returned FEN1 inh -4.5%, POLI inh 7.1%, WRN helicase inh -13.6%, POLH inh -14.9%, Pol kappa inh 2.8% and Pol beta inh 22.9%.
Screening Cn1cc(Br)c(C(=O)Nc2sc3c(c2C#N)CCC3)n1 returned FEN1 inh -0.6%, POLI inh 106.8%, WRN helicase inh -23.3%, POLH inh -9.0%, Pol kappa inh -9.0% and Pol beta inh 0.9%.
Screening O=C(Nc1ccc(-c2nc3ccccc3s2)c(O)c1)c1ccc(Br)cc1 returned FEN1 inh -3.4%, POLI inh 13.8%, POLH inh -23.7%, Pol kappa inh -5.1% and Pol beta inh -0.6%.
`COc1ccc(OC)c(S(=O)(=O)Nc2ccc(O)c(Sc3ncn[nH]3)c2)c1` gave FEN1 inh 6.0%, POLI inh inconclusive, WRN helicase inh inconclusive, POLH inh inconclusive, Pol kappa inh -25.0% and Pol beta inh 79.4µM*.
For O=c1oc2ccccc2c2c1C1O[C@](c3ccsc3)(Cc3ccccc31)O2 the results were Pol beta inh 11.2µM*.
Screening CCn1c(C)nc2cc(C(=O)N/N=C/c3ccc(O)c(O)c3O)ccc21 returned FEN1 inh inconclusive, POLI inh inconclusive, WRN helicase inh 17.8µM*, POLH inh 5.01µM*, Pol kappa inh 10µM* and Pol beta inh 1.58µM*.
Screening CC1=C(C(=O)Nc2cccnc2)C(c2ccccc2)n2nc(SCc3ccccc3Cl)nc2N1 (centres undefined) returned FEN1 inh -8.1%, POLI inh -9.5%, POLH inh -3.6%, Pol kappa inh -6.9% and Pol beta inh 34.5%.
`CN(C)c1ccc(C=C2C=C(c3ccccc3)OC2=O)cc1` gave WRN helicase inh -15.2% and POLH inh -17.9%.
`NC(=O)C(=CNc1nc(-c2ccc(Cl)c(Cl)c2)cs1)C(N)=O` gave Pol beta inh 1.41µM*.
Screening COc1ccc(/C=C2\CCn3c2nc2cc(C(=O)O)ccc2c3=O)cc1O returned FEN1 inh inconclusive, POLI inh inconclusive, WRN helicase inh inconclusive, POLH inh 17.8µM*, Pol kappa inh -35.4% and Pol beta inh 25.1µM*.
Screening Oc1ccc(Nc2nc3ccccc3nc2Nc2ccc(O)cc2)cc1 returned FEN1 inh inconclusive, POLI inh inconclusive, WRN helicase inh -28.7%, POLH inh inconclusive, Pol kappa inh -15.8% and Pol beta inh 39.8µM*.
For CCOc1cc(/C=N/N=C(N)N)ccc1OCc1ccc(Cl)cc1 the results were FEN1 inh 2.3%, POLI inh 12.9%, WRN helicase inh -1.8%, POLH inh -16.4%, Pol kappa inh 6.5% and Pol beta inh 79.4µM*.
C=C(CC)C(=O)c1ccc(OCC(=O)O)c(Cl)c1Cl was read as FEN1 inh -13.8%, POLI inh 10µM*, WRN helicase inh inconclusive, POLH inh 79.4µM*, Pol kappa inh -7.1% and Pol beta inh 0.6%.
`COc1ccc(/C=N/NC(=O)c2ccc(Br)o2)cc1Cn1cc([N+](=O)[O-])cn1` gave FEN1 inh -5.7%, POLI inh 26.6%, WRN helicase inh 9.9%, POLH inh -3.5%, Pol kappa inh -1.9% and Pol beta inh -21.1%.
Screening O=c1ccsn1Cc1ccccc1 returned FEN1 inh 56.2µM*, POLI inh 25.1µM*, WRN helicase inh 50.1µM*, POLH inh -14.1%, Pol kappa inh -0.2% and Pol beta inh 4.2%.
`COc1cc2nc(N3CCCN(C)CC3)nc(N(C)C)c2cc1OC` gave FEN1 inh inconclusive, POLI inh inconclusive and Pol kappa inh -23.2%.
Screening CC1(C)CC(=O)C(N=Nc2cc(S(=O)(=O)N3CCOCC3)ccc2Cl)=C(O)C1 returned FEN1 inh 16.5%, POLI inh 2.7%, WRN helicase inh -4.9%, POLH inh -17.7%, Pol kappa inh 1.5% and Pol beta inh 22.4µM*.
For CCc1ccccc1NC(=O)CCS(=O)(=O)c1ccc(OC)cc1 the results were FEN1 inh 3.5%, POLI inh 30.8%, WRN helicase inh -7.8%, POLH inh inconclusive, Pol kappa inh -18.9% and Pol beta inh 35.5µM*.
Screening CCN(CC)CCCNC(=O)c1nn(-c2ccc(C)cc2)c(=O)c2c1c1ccccc1n2C returned FEN1 inh inconclusive, POLI inh -2.8%, Pol kappa inh -22.9% and Pol beta inh -0.7%.
`CC1(COc2ccc(CC3SC(=O)NC3=O)cc2)CCCCC1` (centres undefined) gave Pol kappa inh -14.0%[19.4 µM].
Screening Cc1ccc(CSc2nc(-c3ccccc3C)nc3c2Cc2c(CO)cnc(C)c2O3)cc1 returned FEN1 inh -5.0%, POLI inh -25.4%, POLH inh -10.3%, Pol kappa inh -7.3% and Pol beta inh 23.2%.
For COC1=CC(=O)c2nc(Cl)ccc2C1=O the results were WRN helicase inh -30.2%[57.1 µM].
`O=C(CCc1ccccc1)N(Cc1cccnc1)c1nc2ccc(F)cc2s1` gave FEN1 inh 0.2%, POLI inh 0.1%, POLH inh -5.3%, Pol kappa inh -13.2%[60.1 µM] and Pol beta inh 7.0%.
`CC1=NN(c2ccc(Br)cc2)C(=O)/C1=C/c1ccc(-c2ccccc2C(=O)O)o1` gave FEN1 inh inconclusive, POLI inh inconclusive, WRN helicase inh -22.5%[11.6 µM], POLH inh 79.4µM*, Pol kappa inh -9.8% and Pol beta inh -0.1%.
